# Screens: PubChem, several laboratories
# This is a sample that favours compounds with a hit; in the whole collection about 0.98% have one here.
# SDO1 yeast rescue = restores growth of sdo1-depleted yeast; S. cerevisiae sdo1-depleted JHY4D growth rescue, OD600 30 h; hits give high values; pdr5 snq2 efflux-pump mutant strain; z-score at 10 µM; 140,000 compounds, 0.21% hits;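 active = z-score above 3 at both the 24 hr and the 30 hr optical density reads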
# Candida biofilm = kills Candida albicans biofilms. C. albicans biofilm + clotrimazole, Alamar Blue. inhibition, % at 6 µM. 85,000 compounds, 0.14% hits. AID 834;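 active = inhibition above 20%; inactive = inhibition below 20%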;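 note: preformed 24 hr biofilms exposed to compound for 48 hr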
# MRP-1 activ = MRP-1 activation. H69AR cells + doxorubicin, viability rescue, CellTiter-Glo. viability increase, % at 10 µM. 140,000 compounds, 0.61% hits;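 active = viability gain under doxorubicin at or above a set limit, the compound median plus 3 SD, cut at about 4.7% in these data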;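 note: MRP-1 overexpressing cells given doxorubicin 25 µM after compound pretreatment; 18-22 h compound pretreatment then 72 h with doxorubicin before readout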
# MRP reversal = compounds reversing MRP-mediated drug resistance. H69AR cells + 2 uM doxorubicin, CellTiter-Glo, 72 h. differential viability (reversal), % at 10 µM. 85,000 compounds, 0.04% hits;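 active = viability drop by adding the cancer drug above about 55%, with treated viability meeting a 40% cutoff, limit read from the data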;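 note: larger differential means the compound sensitizes cells more to doxorubicin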
# SDO1 rescue DR = confirmation of growth rescue in SDO1-depleted yeast, bone marrow failure; AID 949; 440 compounds, 44% hits; OD recovery (concentration not given with the values); shares compounds with SDO1 yeast rescue; S. cerevisiae JHY4D (SDO1-depleted) growth rescue, OD600, 30 h; hits give high values; efflux-deficient strain, SNQ2 and PDR5 mutated;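 active = yeast growth recovered at 30 hours, either rising with dose fitted slope above 0.001 or with average optical density gain above 0.07, some results past the limit were not filed as active; inactive = growth falling with dose or no effect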
# Numbers stand for hits; 0 = inactive; - = not tested or not shown; ! = not confirmed by another sample.
SMILES,SDO1 yeast rescue,Candida biofilm,MRP-1 activ,MRP reversal,SDO1 rescue DR
COC(=O)[C@H](C)NC(=O)COc1ccccc1,3.8,-,0,-,0
CCCNC(=O)CS(=O)(=O)Cc1nc(-c2cccc(OC)c2)oc1C,0,0,0,0,-
CN1CC=C2C(C#N)=C(N)C(C#N)(C#N)[C@H](c3ccoc3)[C@H]2C1,3.4,0,0,0,0
O=c1ccc(OCCOc2ccccc2)nn1-c1ccccc1,12,-,0,-,0.082
Cc1cc(C)c(C)c(S(=O)(=O)Nc2ccc(OCC(=O)O)cc2)c1C,0,0,0,0,-
O=C(CC(O)(c1ccccc1)C(F)(F)F)c1cccs1 (centres undefined),0,0,0,0,-
Cc1ccc(CO/N=C\Cc2snc(Sc3ncc(C(F)(F)F)cc3Cl)c2C#N)cc1,3.7,0,0,0,0
O=C(NC(=S)NCCN1CCOCC1)c1ccccc1Br,0,-,0,-,-
Cc1nc2ncnn2c(C)c1CCC(=O)N1CCOCC1,5.1,0,0,0,0.098
COC(=O)c1cccc(NC(=O)c2ccc3c(c2)C(=O)N(CC2CCCO2)C3=O)c1 (centres undefined),0,0,0,0,0
O=C1N/C(=N/c2ccccn2)SC1Cc1ccccc1 (centres undefined),0,0,0,0,-
CC1=C(C)CC(C(=O)NCc2ccc3c(c2)OCO3)C(C(=O)O)C1 (centres undefined),0,0,0,0,0.075
O=C(N1CCN(c2ccccc2)CC1)C(F)(F)C(F)(F)F,3.4,0,0,0,0
COC(=O)COc1cccc2c(=O)n(CC(=O)N3CCCc4ccccc43)ccc12,0,0,0,0,-
Cc1cccc(-c2cc3nc(-c4ccccc4)cc(N4CCC5(CC4)OCCO5)n3n2)c1,0,0,0,0,-
O=C(C1CCCCN1S(=O)(=O)c1ccccc1)N1CCN(C(c2ccccc2)c2ccccc2)CC1 (centres undefined),0,0,0,0,-
NS(=O)(=O)c1ccc(NC(=S)Nc2nn(Cc3ccc(Cl)cc3Cl)cc2Cl)cc1,0,-,0,-,-
Oc1ccc(Oc2ncc(Cl)cc2Cl)cc1,0,0,0,0,-
c1ccc(N2CCN(c3nc(-c4ccccn4)nc4ccccc34)CC2)cc1,0,-,0,-,-
CCOCCCNC(=O)CS(=O)(=O)Cc1nc(-c2cccc(OC)c2)oc1C,12,0,0,0,0.073
CC(C)CC(NC(=O)COc1ccccc1)C(=O)O (centres undefined),0,0,0,0,-
CC(C)(C)c1cc(C(=O)N/N=C/c2ccco2)n[nH]1,9.9,-,0,-,0.071
CCOC(=O)c1sc2nc3n(c(=O)c2c1C)CCC(C)CC3 (centres undefined),4,0,0,0,0
N#Cc1nc(-c2cccc3ccccc23)oc1NCCN1CCCCC1,11,0,0,0,0.097
Cn1c(CNC(=O)c2ccc(Cl)c(Cl)c2)nnc1SCC(=O)Nc1sc2c(c1C#N)CCCC2,4.7,0,0,0,0
SMILES,SDO1 yeast rescue,Candida biofilm,MRP-1 activ,MRP reversal,SDO1 rescue DR
Cc1oc2cc(O)ccc2c(=O)c1-c1cnn(-c2ccccc2)c1,5,-,0,-,0
Cc1ccnc(NC(NC(=O)C(C)C)(C(F)(F)F)C(F)(F)F)c1,0,-,0,-,-
CC(=O)N1CCC(=NNc2ccc(S(=O)(=O)N3CCOCC3)cc2[N+](=O)[O-])CC1,12,-,0,-,0
N#Cc1ccc(-c2ccc(F)cc2)nc1SCC(=O)Nc1sc2c(c1C#N)CCC2,0,-,0,-,0
O=C(Nc1ccccc1)c1ccc(NCC2CCCO2)c([N+](=O)[O-])c1 (centres undefined),11,-,0,-,0.086
Cc1ccc(S(=O)(=O)N(C)C)cc1NC(=O)CN1C(=O)NC2(CCCc3ccccc32)C1=O (centres undefined),0,-,0,-,-
CS(=O)(=O)N1CCCC(C(=O)NC2CCCCCCC2)C1 (centres undefined),0,0,0,0,-
Cn1c[n+](C)cc1-c1ccc(/C(N)=N/O)cc1,0,-,0,-,-
CCOC(=O)[C@@H]1C(c2c(OC)cc(OC)cc2OC)=NO[C@@H]1C(=O)OCC,6,-,0,-,0.071
CC(C)(C)NC(=O)c1cccc(NC(=O)CSc2ccccc2)c1,0,-,0,-,-
COCCn1c(=NC(=O)c2cc(-c3cccs3)nc3ccccc23)sc2cc(S(N)(=O)=O)ccc21,9.4,-,0,-,0.071
Cn1nc(C(F)(F)F)c(/C=N/OC(=O)c2ccccc2Cl)c1SCc1ccccc1Cl,0,-,0,-,-
N#Cc1nc(-c2cccc3ccccc23)oc1N1CCCCC1,0,0,0,0,-
CN1C(=O)/C(=C/c2cc(N=Nc3ccccc3)ccc2O)SC1=S,0,-,0,-,-
Cc1nc2ccccn2c1C(=O)NNS(=O)(=O)c1ccc(C(C)(C)C)cc1,0,-,0,-,-
O=C(NCc1ccccc1Cl)c1ccccc1CCc1ccccc1,7.1,-,0,-,0.082
Cc1nc2ncnn2c(C)c1CCC(=O)N1CCCCC1,0,0,0,0,-
COC(=O)c1sc(N)c(C(=O)OC)c1COC(=O)CCNS(=O)(=O)c1ccc(C)cc1,0,-,0,-,-
CSc1nc2sc3c(c2c(=O)[nH]1)CCC(C)C3 (centres undefined),0,0,0,0,-
O=C(CN1CCN(Cc2ccccc2F)C1=O)NCCc1ccc(Cl)cc1,0,0,0,0,-
CCOCCOC(=O)C(C)Oc1ccc(Oc2ncc(Cl)cc2Cl)cc1 (centres undefined),6.9,-,0,-,0.11
Cc1cc(C)c(NC(=S)N2CCC(N(C)CC3CCCO3)CC2)c(C)c1 (centres undefined),3.6,0,0,0,0.096
CNC(=O)c1c(NC(=O)c2nc3ccccc3s2)sc2c1CCC2,0,0,0,0,0
COc1ccc(-c2nnc3ccc(SCC(=O)Nc4nc5ccccc5s4)nn23)cc1OC,0,-,0,-,-
O=S(=O)(c1ccc(Cl)c(NC(=S)Nc2cccc(O)c2)c1)N1CCOCC1,15,-,0,-,0
SMILES,SDO1 yeast rescue,Candida biofilm,MRP-1 activ,MRP reversal,SDO1 rescue DR
O=C(CC12CC3CC(CC(C3)C1)C2)NCC(=O)N1CCCC1,4,0,0,0,0
CC(Sc1ccc(Cl)cc1)C(=O)Nc1ccccc1-c1ccccc1 (centres undefined),0,-,0,-,-
Cc1ccccc1Cn1c(=O)n(CC2CCC(C(=O)NCCc3ccccc3)CC2)c(=O)c2ccccc21 (centres undefined),0,-,0,-,-
CCOc1cc(OCC)nc(S(C)(=O)=O)n1,0,-,0,-,-
COC(=O)c1cc(OC)c(OC)cc1NC(=S)N1CCN(C)CC1,3.1!,-,0,-,0
O=C(NCc1ccc2c(c1)OCO2)c1cc(-c2ccc(Cl)cc2Cl)on1,0,0,0,0,0
CC(C)NC(=O)C1CCCN(S(C)(=O)=O)C1 (centres undefined),0,0,0,0,0
Cc1nn(Cc2ccccc2)c(C)c1NC(=O)CSc1n[nH]c(C)c1[N+](=O)[O-],0,-,0,-,-
Cc1nn(Cc2ccc(Cl)cc2)c(C)c1NC(=O)CSc1n[nH]c(C)c1[N+](=O)[O-],12,-,0,-,0.06
O=C(N1CCN(c2ccccc2)CC1)C(F)(F)C(F)F,0,0,0,0,-
